Screening results from PubChem.
nsP2pro primary = CHIKV nsP2 protease inhibition, primary qHTS. FRET peptide cleavage, nsP2pro, fluorescence 1 h. Potency, µM (titrated, usually from 24.9 µM), without a hit: at the highest dose activity change, negative = inhibition, hits mostly inhibitors. hit rate 1.1% among 31,000. AID 1964107; calls by dose curve; note: nearly all actives have a fitted effect of over 60% in size
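Enzyme 150 nM, substrate 2.5 uM (both final); Tris-HCl 10 mM pH 8.0 + 0.01% Tween 20; cpd up to 25 uM, 7 pts; 15 min preinc., 1 h RT; fluorescence ex 525/em 598.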
Numbers without * were called inactive; i = inactive; ! = repeats disagree; [ ] = dose if it differs, or a comment. Only a selection was taken, and hits are over-represented in it overall. % is set by controls: 0 for no effect and ±100 for the full control effect; potency is the fitted concentration of half-maximal effect.

SMILES | nsP2pro primary
CCCN1Cc2ccccc2NC(=O)C12CCNC2 (stereo not drawn) | 13µM*
CC(C)OC(=O)c1ccc(NC(=O)CSc2nc(-c3cccs3)cc(C(F)(F)F)n2)cc1 | -7%
CNC(=O)c1ccccc1Nc1cc(Nc2ccc(N3CCOCC3)cc2OC)ncc1C(F)(F)F | -28%
Cc1cnc(CC2CCN(S(=O)(=O)c3cn(C)cn3)C2)n1Cc1ccccc1 (stereo not drawn) | 3%
COCCN1C(=O)CCC2(C(=O)N3CCN(c4ccccn4)CC3)CCCC=C12 (stereo not drawn) | -3%
CCOC(=O)c1cnn(-c2ccccc2)c1NC(=O)c1cc2nc(-c3ccco3)cc(C(F)(F)Cl)n2n1 | 11µM*
CCc1nc(-c2ccc(C)c(S(=O)(=O)N3CCN(c4ccc(C(C)=O)cc4)CC3)c2)no1 | -13%
C=C(C)C(=O)OC1C(OC(C)=O)/C(C=O)=C\CC/C(CO)=C/C2OC(=O)C(=C)C21 (stereo not drawn) | 1.4µM*
C=C1[C@@H]2CC[C@@]3(C)[C@H](c4ccoc4)OC(=O)C[C@]13O[C@H]1CC(=O)C(C)(C)[C@H](C(OC(C)=O)C(=O)OC)[C@]12C (stereo partly drawn) | -18%[10 µM]
Fc1ccc(C(c2nnc(-c3ccccc3)o2)N2CCN(c3cccc(Cl)c3)CC2)cc1 (stereo not drawn) | 52%
Cc1cc(F)ccc1S(=O)(=O)N1C[C@H](C2CC2)[C@@H](N)C1 | 3%
Cc1cc(OCC(O)CN2CCN(c3cccc(Cl)c3)CC2)ccc1Cl (stereo not drawn) | 11µM*
CN1Cc2ccccc2NC(=O)C12CCNC2 (stereo not drawn) | -16%[39.2 µM]
COc1ccc(CN2CCCC3(C2)CN(C)C(=O)O3)cc1C(=O)O (stereo not drawn) | -5%
Cc1ccc(NC(=O)CSc2nc(-c3ccco3)cc(C(F)(F)F)n2)c(C)c1 | -20%
NC(=O)C1CCN(c2nc(-c3ccc(Oc4ccccc4)cc3)cs2)CC1 | i
O=C(Nc1cccc(F)c1)c1cc(-c2ccc[nH]2)n[nH]1 | 88%
CC(C)(C)n1nc(-c2ccc(Cl)cc2)c2c(N)ncnc21 | 19%
CC1=CC2/C=C(\C)CCC(O)C(O)/C=C/C(=O)OC23C(=O)NC(CC(C)C)C3C1C (stereo not drawn) | -14%[10 µM]
CCOc1ccc(C(c2c(O)cc(C)n(Cc3ccco3)c2=O)N2CCN(C)CC2)cc1 (stereo not drawn) | 13µM*
COc1ccccc1Oc1ncccc1CNC(=O)Nc1cccc(C#N)c1 | 0%
Cc1cc(NC(=O)Nc2cccc(-c3ccncc3)n2)ccc1Cl | 4%
O=C(c1ccc(F)cc1)N1C[C@@H]2C[C@H](C1)c1ccc(NS(=O)(=O)Cc3ccccc3)c(=O)n1C2 | 13µM*
C[C@@H]1O[C@@H](O[C@H]2[C@H](OC(=O)[C@]34CCC(C)(C)C[C@H]3C3=CCC5[C@@]6(C)CC[C@H](O[C@@H]7O[C@H](CO[C@@H]8OC[C@H](O)[C@H](O)[C@H]8O)[C@@H](O)[C@H](O)[C@H]7O)C(C)(C)C6CC[C@@]5(C)[C@]3(C)C[C@H]4O)OC[C@@H](O)[C@@H]2O)[C@H](O)[C@H](O[C@@H]2OC[C@](O)(CO)[C@H]2O)[C@H]1O[C@@H]1OC[C@H](O)[C@H](O[C@@H]2OC[C@@H](O)[C@H](O)[C@H]2O)[C@H]1O (stereo partly drawn) | 23%[5.1 µM]
Cc1ncc(CNC(=O)N(CCCl)N=O)c(N)n1 | -2%
SMILES | nsP2pro primary
Cc1cc(NC(=O)CCNS(=O)(=O)c2cccc3nsnc23)ccc1Br | -13%
Cc1cccc(CSc2nc3cccnc3n2Cc2ccc(C(=O)NCc3ccco3)cc2)c1 | -9%
O=C1Nc2ccccc2/C1=C\c1ccc(O)c(Cl)c1 | i
COc1ccc(C(=O)Nc2ccc(S(=O)(=O)N(Cc3ccccc3)c3ccccc3)cc2)cc1 | -7%
CN1CC2(CCN(Cc3ccc(-c4ccc(Cl)cc4)o3)C2)OC1=O (stereo not drawn) | 13µM*
CC(NC(=O)CSc1n[nH]c(-c2ccccc2)n1)c1nc2ccccc2n1C (stereo not drawn) | -21%
O=C1COc2ccc(N3CCOCC3)nc2CN1Cc1ccc(F)cc1 | 11µM*
COc1cc(C2NC(=O)c3c(sc4c3CCN(C)C4)N2)ccc1OC(=O)c1ccccc1 (stereo not drawn) | -14%
COC(=O)c1ccccc1NC(=O)CSc1nc2sc3c(c2c(=O)[nH]1)CCCC3 | 10µM*
CC(=O)c1ccc(N2CCN(S(=O)(=O)c3ccc4c(c3)CC(C)N4C(C)=O)CC2)cc1 (stereo not drawn) | i
CCOC(=O)c1cn(C2CN(S(=O)(=O)c3ccc(C)c(C)c3)C2)nn1 | -13%
CCOCCCNC(=O)c1c(C)noc1-c1ccc(OC(F)(F)F)cc1 | -2%
CN(C)c1nc(-c2ccncc2)nc2c1CCN(C(=O)c1cc(=O)[nH][nH]1)C2 | i
OCC(O)C(c1c[nH]c2ccccc12)c1c[nH]c2ccccc12 (stereo not drawn) | 47%
Cc1c(P(=O)(c2ccccc2)c2ccccc2)c2ccccc2n1C | 11µM*
COC(=O)c1c(-c2cccs2)csc1NC(=O)c1ccc(OC)c(OC)c1 | 13µM*
Cc1ccc([S+](=O)([O-])N2CCCCC23Cc2ccccc2NC3=O)cc1 (stereo not drawn) | i
Cc1cccc(-c2noc(CNC(=O)c3ccco3)n2)c1 | -10%
CCN(CC)C(=O)N[C@H]1C[C@@H]2c3cccc4[nH]cc(c34)C[C@H]2N(C)C1 | 22%
O=C(NC1CCCCC1)O[C@@H]1CO[C@H]2[C@@H]1OC[C@@H]2NS(=O)(=O)c1ccc(Cl)cc1 | -21%
C=C1[C@@H](C)C2[C@H](Cc3ccccc3)NC(=O)[C@@]23C(/C=C/C[C@H](C)C[C@@](C)(O)/C=C/[C@@H]3OC(C)=O)[C@@H]1O (stereo partly drawn) | -3%
COC(=O)C1(C)CCC(=O)C2(C)c3c(O)cc(C(C)C)cc3C(O)C(OC(C)=O)C12 (stereo not drawn) | 1%[10 µM]
